ERAP1 inh: ERAP1 (human) enzyme inhibition | Q9NZ08 | recombinant ERAP1, Leu-AMC fluorescence, 60 min | inhibition, % at 10.7 µM | hit rate 0.15% among 340,000;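 active means mean replicate inhibition of at least 30%, or all replicates individually reaching that 30% level; inactive means mean below 30% and not every replicate reaching it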;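 further: 0% = neutral control wells and 100% = L-leucinethiol positive control wells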
DENV2 CPE rescue: DENV2-induced cell death inhibition. hit rate 1.7% among 350,000. DENV2-infected cells, cytopathic effect rescue, plate reader. CPE inhibition, % at 9.99 µM. AID 651640; in the data active means CPE inhibition above about 20%, passing the limit was not always enough; inconclusive means no clear call, values can overlap the other calls; tested in BHK-21 cells;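 further: 0% = median of neutral control wells and 100% = median of positive control wells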
AF4-AF9 inh: MLL-AF4/AF9 protein interaction inhibition. hit rate 0.47% among 350,000. inhibition, % at 10 µM. AlphaScreen, biotin-AF4 peptide binding to FLAG-AF9;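 active means every replicate reaching a set inhibition limit, whatever the replicate mean, cut at about 25% in these data; inconclusive means mean inhibition reaches that limit but some replicates miss it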;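 further: 0% = plate neutral control median and 100% = total signal loss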
PDI inh: blocks human protein disulfide isomerase activity; P07237; PDI insulin aggregation turbidity, A650, 90 min; hit rate 0.052% among 350,000; inhibition, % at 10 µM;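 active means mean inhibition across replicates of 30% or more, whatever share of single replicates reach that level; inconclusive means mean inhibition below 30% while every single replicate reaches 30%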
ERp5 inh: blocks human ERp5 reductase activity on insulin. AID 651711. ERp5 insulin aggregation, absorbance 650 nm, 90 min. Q15084. inhibition, % at 9.99 µM. hit rate 0.05% among 350,000;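 active means mean replicate inhibition above about 25%, with every replicate also reaching it, limit read from the data, passing the limit was not always enough; inconclusive means only one of those two criteria met; inactive means neither criterion met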
Target sequence (Q15084 whole entry, looked up): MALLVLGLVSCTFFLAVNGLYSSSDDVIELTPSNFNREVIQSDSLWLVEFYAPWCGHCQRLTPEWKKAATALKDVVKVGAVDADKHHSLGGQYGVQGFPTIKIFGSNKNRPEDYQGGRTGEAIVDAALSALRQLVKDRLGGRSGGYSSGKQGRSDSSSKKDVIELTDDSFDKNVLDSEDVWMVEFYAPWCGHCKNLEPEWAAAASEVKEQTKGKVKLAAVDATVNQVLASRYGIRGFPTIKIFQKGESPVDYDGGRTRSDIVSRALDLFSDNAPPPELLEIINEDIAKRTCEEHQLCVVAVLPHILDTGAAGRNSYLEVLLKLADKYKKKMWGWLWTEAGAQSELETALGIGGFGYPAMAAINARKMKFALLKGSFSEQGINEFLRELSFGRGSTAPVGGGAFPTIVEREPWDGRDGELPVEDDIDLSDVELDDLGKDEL
* marks the source's active call; other numbers are inactive results; u = inconclusive; x = no result shown; ! = a repeat was not active. Sampled rows, rich in hits. Any-hit rate of the full collection: about 1.8%.

SMILES | ERAP1 inh | DENV2 CPE rescue | AF4-AF9 inh | PDI inh | ERp5 inh
CN1CCN(C(=O)C[C@H]2CC[C@H]3[C@@H](COC[C@@H](O)CN3S(=O)(=O)c3cccc(Cl)c3)O2)CC1 | -1.9 | 76.2* | -4.8 | x | 2.0
COC1=C(Nc2ccc(O)cc2)C(=O)c2ccccc2C1=O | 2.9 | x | 50.0* | -6.1 | -2.9
C[C@H]1CN([C@@H](C)CO)S(=O)(=O)c2ccc(/C=C/c3ccccc3)cc2O[C@H]1CN(C)CC1CC1 | -0.2 | 0.6 | 28.5* | x | -2.7
CC1CCN(Cc2cc(=O)oc3cc4c(cc23)CCCC4)CC1 | 3.0 | -6.2 | -4.0 | -1.3 | 2.1
CCCNC(=O)N1[C@@H](CO)[C@@H](c2ccc(C3=CCCC3)cc2)[C@@H]1CNC(C)=O | x | 9.5 | x | x | x
C[C@@H]1CN([C@H](C)CO)C(=O)c2cccc(NC(=O)Nc3ccccc3)c2O[C@H]1CN(C)Cc1ccc(C(=O)O)cc1 | -2.0 | 21.7* | -0.8 | x | -2.2
CC1=C([C@H](O)CCc2ccccc2)[C@H](CO)n2c(=O)n(-c3ccccc3)c(=O)n2C1 | -1.0 | 36.0* | -2.8 | x | 0.0
C[C@H](O)C#Cc1ccc([C@H]2[C@@H](CO)N3CCCCN(C(=O)c4ccc5c(c4)OCO5)C[C@H]23)cc1 | -0.5 | u | 0.5 | x | -4.8
CCc1cc(=O)oc2cc(C)cc(OCC(=O)NC(Cc3c[nH]c4ccc(O)cc34)C(=O)O)c12 (configuration not stated) | 12.6 | 18.3 | -0.5 | x | 9.5
C[C@H](CO)N1C[C@H](C)[C@@H](CN(C)S(=O)(=O)c2ccc(F)cc2)OCCCC[C@H](C)Oc2ccc(NS(=O)(=O)c3ccc(F)cc3)cc2C1=O | x | 14.6 | x | x | x
C[C@H](CO)N1C[C@H](C)[C@@H](CN(C)Cc2ccc(C(=O)Nc3ccccc3N)cc2)Oc2c(NS(=O)(=O)c3cn(C)cn3)cccc2C1=O | 5.3 | -2.8 | 3.7 | x | 7.1
CCS(=O)(=O)N1CCCCN2[C@H](C1)[C@@H](c1ccc(-c3ccc(C(=O)N(C)C)cc3)cc1)[C@@H]2CO | x | x | x | x | -4.2
O=C(c1ccco1)N1CCN(C2c3ccccc3-c3ccccc32)CC1 | -0.1 | 54.4* | 4.5 | 1.8 | -3.5
CCC(=O)Nc1ccc2c(c1)OC[C@@H](C)N(Cc1cccnc1)C[C@H](C)[C@@H](OC)CN(C)C2=O | -5.9 | 47.7* | -14.4 | x | -3.8
COc1cccc(S(=O)(=O)N2CC3(CN(C(=O)Nc4cccc(F)c4)[C@@H](CO)c4[nH]c5cc(OC)ccc5c43)C2)c1 | 4.9 | -11.4 | -2.5 | x | 20.1
O=C(O)c1cc([N+](=O)[O-])ccc1Nc1ccccc1 | 6.3 | -6.1 | 28.4* | -6.3 | -3.8
Cc1ccc(S(=O)(=O)N[C@@H]2CC[C@H](CCNS(=O)(=O)Cc3ccccc3)O[C@H]2CO)cc1 | 0.7 | 3.9 | -2.9 | x | -4.9
CNC[C@@H]1Oc2ccc(NC(=O)CCCN(C)C)cc2CC(=O)N([C@H](C)CO)C[C@H]1C | 0.9 | 7.7 | 0.3 | x | 2.4
COC(=O)[C@@]12CCCN1[C@H](c1ccc(SC3CCCCC3)cc1)[C@H]1C(=O)N(C)C(=O)[C@H]12 | -2.6 | 27.9* | 7.0 | -24.4 | 2.9
C[C@H]1CN([C@@H](C)CO)C(=O)Cc2cc(NC(=O)NC3CCCCC3)ccc2O[C@@H]1CN(C)Cc1ccc(C(=O)Nc2ccccc2N)cc1 | -1.4 | 32.4* | -1.2 | x | -5.0
O=C(COc1ncnc2sccc12)NC1CCS(=O)(=O)C1 (configuration not stated) | x | 28.0* | -10.2 | 6.0 | 6.1
N#Cc1ccc(NC(=O)c2cc(S(=O)(=O)N3CCOCC3)ccc2N2CCCC2)cc1 | -0.4 | -9.6 | -0.4 | -3.0 | 12.1
C[C@@H]1CCCCO[C@@H](CN(C)C(=O)CCCN(C)C)[C@@H](C)CN([C@H](C)CO)C(=O)c2cc(NC(=O)NC3CCCCC3)ccc2O1 | -4.7 | 0.4 | -1.5 | x | 2.7
CO[C@H]1CN(C)C(=O)c2ccc(NC(C)=O)cc2OC[C@H](C)N(C(=O)c2ccc(F)cc2)C[C@H]1C | 2.6 | -7.5 | -0.4 | x | 0.5
C[C@@H]1CCCCO[C@H](CN(C)S(=O)(=O)c2ccccc2)[C@@H](C)CN([C@@H](C)CO)C(=O)c2cc(NS(=O)(=O)c3ccc(F)cc3)ccc2O1 | 0.6 | 25.3* | 1.7 | x | 13.8
SMILES | ERAP1 inh | DENV2 CPE rescue | AF4-AF9 inh | PDI inh | ERp5 inh
C[C@@H]1CN([C@@H](C)CO)C(=O)Cc2cc(NC(=O)NC3CCCCC3)ccc2O[C@H]1CN(C)Cc1ccc(C(=O)O)cc1 | 4.3 | -2.3 | -0.7 | x | 2.0
COc1cccc(C#Cc2ccc([C@@H]3[C@@H](C#N)N(C(=O)C4CC4)[C@H]3CO)cc2)c1 | -2.1 | 25.5* | -0.5 | x | 1.3
COc1ccc(NC(=O)Nc2ccc3c(c2)C(=O)N([C@H](C)CO)C[C@H](C)[C@@H](CN(C)Cc2ccccc2)O3)cc1 | 0.5 | 42.8* | -0.1 | x | 10.7
COc1cc(NC(=O)c2cc(S(=O)(=O)N3CCCCC3)ccc2N2CCOCC2)cc(OC)c1OC | 1.4 | 62.7* | -0.5 | 5.3 | -2.2
COc1ccc(CNC(=O)C[C@@H]2C[C@H]3c4cc(NC(=O)NC5CCCC5)ccc4O[C@H]3[C@@H](CO)O2)cc1 | 0.2 | 7.0 | -0.1 | x | 5.9
N#C[C@H]1[C@@H](c2ccc(C3=CCCC3)cc2)[C@H](CO)N1C(=O)NC1CCCCC1 | -5.1 | 12.0 | -2.5 | x | -2.8
CC(=O)Nc1ccc(OCCC[n+]2ccccc2)cc1 | 2.4 | -0.4 | 30.8* | -4.6 | -2.1
Cc1cc2nc(-c3cccc(Cl)c3)c(CC3CCCCC3)n2c(C)c1Br | x | 98.4* | -5.0 | x | 1.8
CN(C)c1ccc(CCc2ccc(N)cc2)cc1 | -3.8 | 26.3* | 1.7 | -5.7 | -0.8
CC(C)NC(=O)N1[C@H](CO)[C@@H](c2ccccc2)C12CN(Cc1ccccc1)C2 | -1.5 | -12.0 | 1.4 | x | 1.3
C[C@@H]1CCCCO[C@@H](CN(C)Cc2ccc3c(c2)OCO3)[C@H](C)CN([C@H](C)CO)C(=O)c2cc(NS(=O)(=O)c3cccs3)ccc2O1 | x | 38.2* | x | x | x
CCC(=O)Oc1ccc(C(CC)C(CC)c2ccc(OC(=O)CC)cc2)cc1 (configuration not stated) | 0.2 | 42.5* | 0.5 | 1.7 | 1.6
COc1ccc(N2CCN(C(=O)Cn3cncn3)CC2)cc1 | -5.9 | x | 6.0 | -0.8 | 2.9
COc1cccc(S(=O)(=O)N(C)C[C@@H]2Oc3ncc(-c4cccc(C(=O)N(C)C)c4)cc3C(=O)N([C@@H](C)CO)C[C@@H]2C)c1 | 2.2 | -2.9 | -4.2 | x | -8.7
O=C(CCCN=C1NS(=O)(=O)c2ccccc21)OCC(=O)c1ccccc1 | 1.8 | -4.7 | 0.3 | -0.6 | 2.6
COC(=O)C1=C(C)N(Cc2ccc(Cl)cc2)C(=S)NC1c1ccc(F)cc1 (configuration not stated) | -1.3 | 9.8 | x | x | -3.3
CNC[C@H]1Oc2ccc(NC(=O)NC(C)C)cc2CC(=O)N([C@@H](C)CO)C[C@H]1C | -3.7 | 0.1 | -3.0 | x | 1.5
COc1ccc(NC(=O)Nc2ccc3c(c2)C(=O)N([C@H](C)CO)C[C@@H](C)[C@H](CN(C)Cc2ccc(C(=O)O)cc2)OCCCC[C@H](C)O3)cc1 | 1.3 | 5.4 | 0.9 | x | -1.3

Assay outcomes deposited in PubChem BioAssay by Broad Institute.
